# Laboratory results from ChEMBL document CHEMBL4513216, “Probing the Open Global Health Chemical Diversity Library for Multistage-Active Starting Points for Next-Generation Antimalarials” (ACS Infect Dis, 2020).
# Out of some 69,000 compounds screened, about 8,600 (12%) showed an effect of 50% or more. The sample holds strong results, similar compounds and a random draw of the others, so the mix is not that of the screen.
# Tested on: Plasmodium berghei
# Test: Screen against P. berghei liver stage (PbLuc), transformed with Luciferase, at 10uM
# Type: functional, HepG2
# Conditions: tested at 10 uM
row,Structure (SMILES),INHIBITION
1,Cc1cc(C(=O)NCC2CCS(=O)(=O)C2)ccc1NC(=O)c1ccco1 (stereo unspecified),40.2%
2,c1nc(NCC2(N3CCOCC3)CCSC2)c2sccc2n1 (stereo unspecified),91.1%
3,c1ccc(O[C@@H]2CO[C@@]3(CCCN(CC4CCOCC4)C3)C2)nc1,32.2%
4,CNC(=O)NC(=O)CCN1CCN(c2nccs2)CC1,11.9%
5,CCC(C)NC(=O)c1nnn(-c2cccc3c2CCN(C)C3)c1C (stereo unspecified),51.7%
6,Cc1ncsc1CN1CCn2nc(CCC(=O)N3CCCC3)cc2C1,14.9%
7,Clc1cccc(Cl)c1-c1nnc(CNCCn2cccn2)o1,-48.4%
8,CCS(=O)(=O)N1CCCn2nnc(Cn3cccc3)c2C1,36.5%
9,Cc1cc(C2CCCN2C(=O)NCc2cccc(F)c2)on1 (stereo unspecified),23.2%
10,O=C(Cc1ccccc1F)N1CCCCC1c1ccn2ccnc2n1 (stereo unspecified),51.5%
11,CC(=O)N1C[C@H]2CC[C@@H](C1)N(Cc1ccc(Cn3cccn3)cc1)C2,4.59%
12,Cc1ccc(NC(=O)c2cnc(N3CCN(C)CC3)nc2C)cc1C,43.8%
13,Cc1ccc(-c2nnc(CNC(=O)c3cccnc3)o2)cn1,30.4%
14,CCc1nc(CN2CCCC(NCc3cnc(C)s3)C2)no1 (stereo unspecified),15.3%
15,Cc1ccc(NC2CCN(C(=O)c3cccc4[nH]ncc34)CC2)nn1,55.4%
16,COc1ccc(NC(=O)COc2nn(C)c3nc(C)cc(C)c23)cn1,22.8%
17,c1cc(COC[C@H]2CCC[C@]23CNCCO3)ccn1,53%
18,COc1ccc(S(=O)(=O)NC(=O)C(C)OC)c(OC)c1 (stereo unspecified),33%
19,O=C(CCCNC(=O)Nc1ccc(F)cc1)Nc1cn[nH]c1,20.7%
20,Cc1nc(COC[C@@]23CCC[C@@H]2CN(Cc2nccs2)C3)cs1,42.6%
21,CCN(CC)C(=O)CS(=O)(=O)c1cc(OC)c(OC)cc1C,-48.3%
22,c1ncn(CC2CN(CC3CCCCC3)CCO2)n1 (stereo unspecified),25.4%
23,CCCn1nc(C)c(-c2cncn2CCN(C)C2CCCC2)c1C,-0.232%
24,CC(CNC(=O)c1ccc(=O)[nH]n1)N1CCc2ccccc21 (stereo unspecified),53%

row,Structure (SMILES),INHIBITION
1,CCc1noc(C2CCCCN2C(=O)c2ccccc2)n1 (stereo unspecified),-45%
2,CC(C)NC(=O)N1CCc2onc(C(=O)Nc3cccnc3)c2C1,-11%
3,O=C(NCc1ccnc(OCC2CC2)c1)C1Cc2ccccc2O1 (stereo unspecified),-39.6%
4,CS(=O)(=O)N[C@@H]1CN(C(=O)c2cc3ccccc3s2)C[C@H]1O,-19.7%
5,COc1ccc(COCC(O)CNC(=O)Cc2ccc(C)cc2)cc1 (stereo unspecified),11.2%
6,CCNC(=O)NC(=O)CN1CCCC1c1nc(C2CCCCC2)co1 (stereo unspecified),10.8%
7,COc1ccc(-c2csc3c2c(N)nc(=O)n3CCCN(C)C)cc1,60.1%
8,Cn1c(=O)c2c(n3ncnc13)NC(=O)CC2c1cccc(F)c1 (stereo unspecified),41.6%
9,CCn1cc(-c2cc(C(F)(F)F)nn2CCC#N)cn1,11.8%
10,COc1c(CNCc2nnc3n2CCCCC3)c(C(C)C)nn1C,27.9%
11,Cc1noc(CN2CCC(c3ccnn3CCO)CC2)n1,49.6%
12,COc1ccc(-c2nnc(SC(C)C(=O)NC3CC3)[nH]2)c(OC)c1 (stereo unspecified),37.1%
13,Cc1cnc(CCNc2cccc(CC3CCCNC3)n2)s1 (stereo unspecified),41.5%
14,O=S(=O)(NCC1CCOC1)N1CCc2ccccc2C1 (stereo unspecified),27.5%
15,CC(C)Cc1nc(CN2CCOC(Cn3cccn3)C2)no1 (stereo unspecified),28.8%
16,Cc1cc(C(=O)N2CCc3ncc(CN4CCOCC4)n3CC2)no1,35.8%
17,CN(C)c1cnnc(N2CCN(C(=O)CCC3CCCCC3)CC2)c1,76.7%
18,COc1ccc(CN2CC[C@H]3[C@H](CO[C@H]3CNC(=O)N(C)C)C2)cc1,4.61%
19,CCc1ccc2c(c1)C(CCNC(=O)CCc1ccsc1)C(=O)N2 (stereo unspecified),26.7%
20,N#CC1(NC(=O)COc2cc(Cl)cc(Cl)c2)CCSC1 (stereo unspecified),38.5%
21,Cc1cccc(N(CC(=O)N2CCCCC2)Cc2ccno2)c1,36.2%
22,Cc1cc(C)c2ncc(C#N)c(N3CCS(=O)(=O)CC3)c2c1,36.3%
23,Cc1cc(C[C@@H]2COC[C@H]2NCc2ccccc2C(F)(F)F)on1,50%
24,COCCCN(Cc1ccccn1)Cc1ccnn1C1CCCCO1 (stereo unspecified),34.1%

row,Structure (SMILES),INHIBITION
1,Cc1ccnc(NCCSc2nccn2C)n1,65.6%
2,CCc1nc(C)sc1CN(Cc1ccncc1)C1CCN(C)CC1,18.8%
3,O=C(c1ccco1)N1C[C@H]2CCCN(Cc3cccs3)[C@H]2C1,37%
4,Cc1cc(C(=O)N2CCCC2c2nc(O)cc(C(C)C)n2)on1 (stereo unspecified),51.5%
5,Cc1ccc(N2CCCC(NCc3c(C)noc3C)C2)nn1 (stereo unspecified),-89%
6,CN(C)C(=O)N1C[C@@H]2COC[C@]2(CNS(C)(=O)=O)C1,14.2%
7,CS(=O)(=O)N1C[C@H]2CC[C@@H](C1)N(C(=O)CCc1ccsc1)C2,-34.8%
8,CN(C)c1ncnc2c1CCN(Cc1nccs1)CC2,-12.1%
9,Cc1ccccc1C(=O)NC[C@@H]1CCN(C(=O)C2(O)CCCC2)C[C@H]1O,69.3%
10,N#Cc1ccc(F)cc1Cn1cnc(C2CCC2)cc1=O,-22.3%
11,COCCN1C=NC2(CCC(C(=O)Nc3ccc(C)cc3)CC2)C1=O (stereo unspecified),63.5%
12,COCc1noc(CN2CC(Cc3ccccc3)CC2=O)n1 (stereo unspecified),-23.3%
13,c1cnc(-c2nc(CNC3CCc4ncnn4C3)cs2)nc1 (stereo unspecified),-25.75%
14,CN1CCO[C@@H]2CN(S(=O)(=O)c3ccccc3F)CC[C@@H]2C1,21.7%
15,O=C(c1cc2c(s1)CCC2)N1CCC(c2cnccn2)CC1,28.5%
16,O=C(NCCS(=O)(=O)N1CCN(c2ncccn2)CC1)c1ccccc1,-101%
17,C=C(C)COc1ccccc1CN1CCC(NC(C)=O)CC1,19.4%
18,c1cnc(N2CCCn3c(nnc3Cn3cccn3)C2)nc1,-7.24%
19,CN(CC1CC1)c1ccc2ccc(C(=O)NCCN3CCOCC3)cn12,23.2%
20,COc1ccc(C)cc1-n1cnnc1C1CCCN(C)C1 (stereo unspecified),29.8%
21,c1ccc(-c2nc(CN3CCCC3Cn3cccn3)no2)cc1 (stereo unspecified),44.3%
22,CC(C)c1nc(C2CCCN2Cc2nccn2CC(F)(F)F)no1 (stereo unspecified),26.4%
23,CN(C)c1ncccc1CN1CCOC(C(=O)Nc2ccccc2)C1 (stereo unspecified),37.6%
